Results published in PubChem BioAssay (Tox21).
Calls of active or inactive are those of the source. Entries that show only a call come without a potency. Calls follow the shape of the dose curve; as a rule, active = well fitted curve in the direction sought with a large enough effect in the repeat runs; inconclusive = weak or mixed curves; inactive = flat fitted curve, though single readings scatter.

Assay: qHTS assay to test for compound auto fluorescence at 460 nm (blue) in HepG2 cell free culture (AID 720685)
Details: Cell-free culture medium, blue autofluorescence 405/460 nm; series mostly up to 91.3 µM
Source text: U.S. Tox21 Program National Center for Advancing Translational Sciences [NCATS] NIH Chemical Genomics Center [NCGC] U.S. Environmental Protection Agency [EPA] National Institutes of Environmental Health Sciences [NIEHS] National Toxicology Program [NTP] U.S. Food and Drug Administration [FDA] Tox21 Assay Overview: Compound auto fluorescence often interferes with screening of the compound library against various biological targets and signaling pathways. Some of these compounds may have fluorophoric properties. Such properties may interfere with the assay outputs resulting in false positives and/or negatives. To decrease such complications and ensure the compound activities are relevant in terms of biological response, the Tox21 10K compound library was screened for auto fluorescence. From the fluorophores used as reporter signals in our screening assays, the auto fluorescence equivalencies of compounds against three fluorophores have been evaluated: Triamterene, Fluorescein and Rose Bengal sodium for blue, green and red fluorescence, respectively. The fluorescence intensities were measured using Excitation/Emission wavelengths at 405/460nm, 485/535nm and 540/590nm for blue, green and red labels, respectively. This assay includes the blue fluorescence data.
Tox21 Assay Protocol Summary: 5 uL of culture medium (MEM containing 10% FBS) per well was dispensed into black wall/clear bottom 1536-well plates using a Multidrop Combi Dispenser (ThermoFisher Scientific, Waltham, MA). After 23 nL compound or DMSO vehicle was transferred into assay plate by a pintool work station (Kalypsys, San Diego, CA), fluorescence intensities in the assay plates were measured by an Envision (PerkinElmer, Shelton, CT) plate reader using three labels for measuring blue, green and red fluorescence at […] 460, 535 and 590nm respectively.
Potency is read from the fitted curve at half-maximal effect; tags tell the direction and shape of the fitted curve or compound fluorescence and quenching.

Row | Structure (SMILES) | Potency
1 | c1ccc(CSCc2ccccc2)cc1 | inactive
2 | CCN(CC)CCCC(C)Nc1c2ccc(Cl)cc2nc2ccc(OC)cc12 (stereo not given) | 15.8 µM [fluorescent] (active)
3 | CC(C)(C)C(=O)OCOC(=O)C1N2C(=O)CC2S(=O)(=O)C1(C)C (stereo not given) | inactive
4 | CC[C@@]1(O)C(=O)OCc2c1cc1n(c2=O)Cc2cc3c(CN(C)C)c(O)ccc3nc2-1 | 14.1 µM [fluorescent] (active)
5 | CC(=O)OCC(C)OC(C)=O (stereo not given) | inactive
6 | CC1=NC(C)OC1C (stereo not given) | inactive
7 | CCN1/C(=C/C=C/c2sc3ccccc3[n+]2CC)Sc2ccccc21 | inactive
8 | CC(C)OC(=O)c1cc2c(OCC(O)CNC(C)(C)C)cccc2[nH]1 (stereo not given) | inactive
9 | CCN(CCC#N)c1ccc(N=Nc2c(Cl)cc([N+](=O)[O-])cc2Cl)cc1 | inactive
10 | CC1=C(/C=C/C(C)=C/C=C/C(C)=C/C=O)C(C)(C)CCC1 | inactive
11 | CNc1ccc(O)cc1 | inactive
12 | CSc1ccc2c(c1)C(N1CCN(C)CC1)Cc1ccccc1S2 (stereo not given) | inactive
13 | CCCCCCCCCCCCc1ccc(O)cc1 | inactive
14 | CCc1oc2ccccc2c1C(=O)c1cc(Br)c(O)c(Br)c1 | inactive
15 | Nc1c(Cl)cc(Cl)cc1Cl | inactive
16 | Oc1ccc(N=Nc2ccccc2)cc1 | inactive
17 | CCc1cc(Cc2cc(CC)c(N)c(CC)c2)cc(CC)c1N | inactive
18 | CCCCN(CCCC)C(=O)N(CCCC)CCCC | inactive
19 | C/C=C(\C)C(=O)OCc1ccccc1 | inactive
20 | O=C(NOCC1CC1)c1ccc(F)c(F)c1Nc1ccc(I)cc1Cl | inactive

Row | Structure (SMILES) | Potency
21 | Clc1ccc2cc3ccccc3cc2c1 | inactive
22 | OCCN1CCN(CC/C=C2/c3ccccc3Sc3ccc(C(F)(F)F)cc32)CC1 | inactive
23 | Cc1cc(CCN2CCN(c3nsc4ccccc34)CC2)cc2c1NC(=O)CC2(C)C | inactive
24 | CCC(N)(CO)CO | inactive
25 | CCCCCCCCCCCCCCCCCC[N+](C)(C)C | inactive
26 | On1ccccc1=S | inactive
27 | CCCCCCCCn1sc(Cl)c(Cl)c1=O | inactive
28 | O=C(Nc1cccc(Cl)c1)OCC#CCCl | inactive
29 | Cc1cccc(S(=O)(=O)O)c1C | inactive
30 | CCCC(C)c1ccccc1O (stereo not given) | inactive
31 | CCCCCCCC[N+](CCCCCCCC)(CCCCCCCC)CCCCCCCC | inactive
32 | N=C1N=C(N)c2ccccc21 | inactive
33 | CC(C)(C)NC(=O)[C@@H]1C[C@@H]2CCCC[C@@H]2CN1C[C@@H](O)[C@H](Cc1ccccc1)NC(=O)[C@H](CC(N)=O)NC(=O)c1ccc2ccccc2n1 | inactive
34 | COCCCC/C(=N\OCCN)c1ccc(C(F)(F)F)cc1 | inactive
35 | O=C(OCC(COC(=O)c1ccccc1)(COC(=O)c1ccccc1)COC(=O)c1ccccc1)c1ccccc1 | inactive
36 | CC(C)c1ccc2c(c1)CC[C@H]1[C@](C)(CN)CCC[C@]21C | inactive
37 | O=C1Cc2cc(CCN3CCN(c4nsc5ccccc45)CC3)c(Cl)cc2N1 | inactive
38 | Cc1cccc2c1cc1ccc3cccc4ccc2c1c34 | inactive
39 | [Cl][Au]([Cl])[Cl] | inactive
40 | Cc1cc(O)c(Cl)c(C)c1Cl | inactive
